Pin1 inh – inhibitors of human Pin1. Q13526. Pin1 FP peptide displacement, HiFluor488, 10 min. Potency, µM (highest dose often 115 µM), for the others: at the highest dose activity, negative = inhibition, actives largely listed as inhibitors. 390,000 tested, 0.009% active; active = well fitted inhibition curve with a large enough effect in the polarisation, with a control signal flat, not every such curve was filed as active; inconclusive = small, poorly fitted or top-dose-only effect, or effect the other way, or a change in a side signal; inactive = no such curve, though single readings can be large or run the other way; the % refers to the polarisation; note: potency is the fitted concentration of half-maximal effect
Target sequence (Q13526 whole entry, looked up): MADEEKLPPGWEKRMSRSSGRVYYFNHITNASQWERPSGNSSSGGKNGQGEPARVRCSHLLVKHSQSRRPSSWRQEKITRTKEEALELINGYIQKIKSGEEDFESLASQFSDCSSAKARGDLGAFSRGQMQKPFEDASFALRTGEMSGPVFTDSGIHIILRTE
Tb PFK block – T. brucei PFK enzyme inhibition; AID 485367; Potency, µM (top dose mostly 57.5 µM), for inactives: top-dose activity, negative = inhibition, most hits filed as inhibitors; T. brucei PFK, ADP-Glo luminescence; 330,000 tested, 0.17% active; O15648;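 note: potency is the fitted concentration of half-maximal effect; 0% = uninhibited 1x PFK enzyme wells and -100% = no-enzyme wells; nearly all actives have a fitted effect of over 60% in size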
Target sequence (O15648 whole entry, looked up): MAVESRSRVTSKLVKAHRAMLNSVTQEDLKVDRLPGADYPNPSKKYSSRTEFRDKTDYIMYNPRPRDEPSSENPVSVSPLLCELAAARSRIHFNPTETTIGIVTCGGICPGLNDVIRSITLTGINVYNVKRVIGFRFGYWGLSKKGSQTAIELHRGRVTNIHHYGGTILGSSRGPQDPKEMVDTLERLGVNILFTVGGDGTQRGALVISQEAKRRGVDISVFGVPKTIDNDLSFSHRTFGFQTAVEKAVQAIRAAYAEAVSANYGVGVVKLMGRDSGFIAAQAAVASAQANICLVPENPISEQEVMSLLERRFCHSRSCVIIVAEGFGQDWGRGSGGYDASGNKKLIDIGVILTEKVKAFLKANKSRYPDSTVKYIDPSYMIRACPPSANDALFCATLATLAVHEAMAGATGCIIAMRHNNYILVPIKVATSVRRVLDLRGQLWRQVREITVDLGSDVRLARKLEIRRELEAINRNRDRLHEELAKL
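ADP-Glo luminescence quantified ADP after 45 min at room temperature, with 1.25 nM T. brucei PFK, 0.1 mM ATP and 0.5 mM fructose-6-phosphate in pH 8.0 TEA buffer. qHTS titrations up to 57 µM; curves classified by quality.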
PI5P4K alpha inh – PI5P4K alpha (human) kinase inhibition. PI5P4Kalpha enzyme, ADP-Glo luminescence, 60 min; hits give low values. max response, %. P48426. 330,000 tested, 1.2% active; active = max response of -50% or lower; inconclusive = between -30% and -50%; inactive = -30% or higher; note: value at the top dose of about 77 µM
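qHTS, 1536-well: enzyme/substrate mix, compound by pin tool, 5 microM ATP final; RT 60 min; ADP-Glo reagents 1 (45 min) then 2 (30 min); luminescence.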
Tb PGK inh – T. brucei PGK inhibition; P07378; PGK/GAPDH coupled, Kinase-Glo luminescence, 60 min; Potency, µM (series often up to 57.5 µM), inactives show at the highest dose activity change, negative = inhibition, actives largely listed as inhibitors; 380,000 tested, 0.043% active; AID 602233; note: potency is the fitted concentration of half-maximal effect; nearly all actives have a fitted effect of over 60% in size
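Luminescent ATP detection (Kinase-Glo Plus) follows a 60-minute room-temperature incubation, with wells lacking PGK as controls. Buffer: 100 mM TEA (pH 7.6), 5 mM MgCl2, 0.01% Tween-20. Coupling enzyme GAPDH (100 nM final) supplies unstable 1,3-BPG in-well.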
PI4K2A inh – PI4K2A (human) kinase inhibition; Q9BTU6; purified PI4K2A, ADP-Glo luminescence, 1 h; hits give low values; activity change, negative = inhibition, % at 76.9 µM; 420,000 tested, 0.13% active; AID 1346378; in the data active = activity change below about -50%; inconclusive = mostly about -30% to -49%;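 note: -100% = wells without enzyme as full effect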
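PI4K2A activity was measured by ADP-Glo luminescence: enzyme (4 ug/mL stock) and phosphatidylinositol (1.2 mM stock) in Tris pH 7.5/MgCl2/EGTA/Triton X-100 buffer were reacted with ATP (300 microM stock) for one hour at ambient temperature.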
ADP-Glo counter – counter-screen for PI5P4K inhibitors: ADP-Glo detection interference, no enzyme | shares compounds with PI5P4K alpha inh | ADP-Glo detection counter-screen, luciferase luminescence, no enzyme | Potency, µM (doses to about 76.9 µM), without a hit: at the top dose activity change, negative = inhibition, actives largely listed as inhibitors | 1,100 tested, under 10 active
* marks the source's active call; other numbers are inactive results. Only a selection was taken, and hits are over-represented in it overall. Unless noted, calls come from the whole dose curve; as a rule, active = well fitted curve in the direction sought with a large enough effect; inconclusive = small, poorly fitted or top-dose-only effect, or another doubt; inactive = no such curve, though single readings can be large; an effect the other way counts as inactive or inconclusive. Unless noted, % is set by controls: 0 for no effect and ±100 for the full control effect.

What do the screens show for `Nc1nc(Nc2ccc(Cl)cc2)nc(NCc2ccco2)c1[N+](=O)[O-]`?
Pin1 inh: -2.0%; Tb PFK block: -9.7%; PI5P4K alpha inh: -54.2*; Tb PGK inh: inactive; PI4K2A inh: -2.6; ADP-Glo counter: -2.0%

What do the screens show for `O=C1N=c2ccccc2=C1c1[nH]c(=S)[nH]c1O`?
Pin1 inh: 0.9%; Tb PFK block: -29.1%; PI5P4K alpha inh: inconclusive; Tb PGK inh: inactive; PI4K2A inh: -4.7

What do the screens show for `COc1ccc(Br)cc1/C=C/C(=O)NC(=S)Nc1ccc(Cl)c(C(=O)O)c1`?
Pin1 inh: -5.3%; Tb PFK block: -10.6%; PI5P4K alpha inh: -10.2; Tb PGK inh: inconclusive; PI4K2A inh: -2.4

Results for O=C(O)c1ccccc1C(=O)Nc1n[nH]c(=S)s1 ?
Pin1 inh: -17.3%; Tb PFK block: inconclusive; Tb PGK inh: -0.7%; PI4K2A inh: 1.4

Results for CCCN(C(=O)c1ccc(OCC(C)C)cc1)c1c(N)n(Cc2ccccc2)c(=O)[nH]c1=O ?
Pin1 inh: 6.6%; Tb PFK block: 0.9%; PI5P4K alpha inh: 0.8; Tb PGK inh: 0.2%; PI4K2A inh: -3.8

How did CC(=O)c1ccsc1B(O)O do in these assays?
Pin1 inh: -6.5%

What do the screens show for `O=c1cc(-c2ccccc2Cl)oc2ccc([N+](=O)[O-])c(O)c12`?
Pin1 inh: inconclusive; Tb PFK block: -3.2%; PI5P4K alpha inh: -7.3; Tb PGK inh: 5.3%; PI4K2A inh: -0.8

What do the screens show for `Nc1cccc2c(O)cccc12`?
Pin1 inh: -2.7%; PI5P4K alpha inh: -3.0; Tb PGK inh: -8.6%; PI4K2A inh: -2.2

What do the screens show for `O=C(NCc1ccccc1)c1cc2ccc(O)cc2oc1=O`?
Pin1 inh: -1.4%; Tb PFK block: -9.2%; PI5P4K alpha inh: -66.5*; Tb PGK inh: -10.7%; PI4K2A inh: -16.2; ADP-Glo counter: -12.3%

Results for Nc1nc(Nc2cccc(Cl)c2)nc(NCc2ccco2)c1[N+](=O)[O-] ?
Pin1 inh: 14.0%; Tb PFK block: 2.5%; PI5P4K alpha inh: -54.0*; Tb PGK inh: inactive; PI4K2A inh: 2.3; ADP-Glo counter: -2.3%

How did COc1cccc(C(=O)Nc2cccc(C(=O)NC3=NN(c4c(Cl)cc(Cl)cc4Cl)C(=O)C3)c2)c1 do in these assays?
Tb PFK block: inconclusive; PI5P4K alpha inh: -58.4*; Tb PGK inh: -14.4%; PI4K2A inh: 5.1; ADP-Glo counter: 3.1%

How did O=C1NC(=Nc2ccc(O)cc2)S/C1=C/c1ccco1 do in these assays?
Pin1 inh: 3.1%; Tb PFK block: -4.0%; PI5P4K alpha inh: inconclusive; Tb PGK inh: -8.9%; PI4K2A inh: 1.1

What do the screens show for `Cc1cccc(-n2c(SCC(N)=O)nc3c(c2=O)C2(CCCC2)Cc2ccccc2-3)c1`?
Pin1 inh: 4.0%; Tb PFK block: 1.2%; PI5P4K alpha inh: -56.2*; Tb PGK inh: -13.9%; PI4K2A inh: -2.5; ADP-Glo counter: -4.1%

How did COC(=O)c1c(NC(=O)COC(=O)c2ccccc2O)sc2c1CCCCC2 do in these assays?
Pin1 inh: 2.0%; Tb PFK block: -3.8%; PI5P4K alpha inh: 0.9; Tb PGK inh: 3.4%; PI4K2A inh: -3.0

Results for Cc1cc(C)c(C(=O)Cn2cnc3cc([N+](=O)[O-])ccc3c2=O)cc1C ?
Pin1 inh: 8.1%; Tb PFK block: -0.6%; PI5P4K alpha inh: -7.3; Tb PGK inh: inactive; PI4K2A inh: 7.1

What do the screens show for `O=C(N/N=C/c1ccc(-c2ccccc2[N+](=O)[O-])o1)c1cncc(Br)c1`?
Pin1 inh: 2.5%; Tb PFK block: 21.2%; PI5P4K alpha inh: -27.5; Tb PGK inh: 8.6%; PI4K2A inh: -0.1

How did O=C(Cn1c(=O)n(CCC(=O)N2CCc3ccccc3C2)c(=O)c2ccccc21)NCC1CCCO1 (stereo unspecified) do in these assays?
Pin1 inh: 0.7%; Tb PFK block: -2.6%; PI5P4K alpha inh: 7.0; Tb PGK inh: -2.5%; PI4K2A inh: -3.2

Results for O=c1cc(CO)oc(CN2CCN(Cc3ccccc3)CC2)c1O ?
Pin1 inh: 4.4%; Tb PFK block: 3.1%; PI5P4K alpha inh: -2.2; Tb PGK inh: inactive; PI4K2A inh: 0.0

What do the screens show for `O=C(O)c1ccc2c3c(cccc13)C(=O)N(c1ccccc1)C2=O`?
Pin1 inh: -23.8%; Tb PFK block: 1.6%; PI5P4K alpha inh: -13.4; Tb PGK inh: -17.8%; PI4K2A inh: 1.3

How did O=C(Nc1cccc(-n2cccn2)c1)C1CCCN(Cc2ccc(C#CCCO)cc2)C1 (stereo unspecified) do in these assays?
Pin1 inh: -2.0%; Tb PFK block: 0.8%; PI5P4K alpha inh: -0.9; Tb PGK inh: -6.4%; PI4K2A inh: 3.6

What do the screens show for `O=C(CCC(=O)c1cccs1)Nc1ccc(N2CCCCC2)cc1`?
Pin1 inh: 2.7%; Tb PFK block: 2.2%; PI5P4K alpha inh: -75.8*; Tb PGK inh: 4.5%; PI4K2A inh: -6.3; ADP-Glo counter: -1.6%

Results for CN1C(=O)NC2(O)C(=O)c3ccccc3C12O (stereo unspecified) ?
Pin1 inh: 2.3%; Tb PFK block: -0.8%; PI5P4K alpha inh: -50.5*; Tb PGK inh: 2.8%; PI4K2A inh: -6.0

How did O=C(CCC(=O)c1cccs1)Nc1ncccc1O do in these assays?
Pin1 inh: 3.9%; Tb PFK block: -15.7%; PI5P4K alpha inh: -56.1*; Tb PGK inh: -5.6%; PI4K2A inh: -1.8; ADP-Glo counter: -2.1%

What do the screens show for `O=C(NCCN1CCN(c2ccccc2)CC1)C1CCCN(S(=O)(=O)c2cnc[nH]2)C1` (stereo unspecified)?
Pin1 inh: -2.4%; Tb PFK block: 3.0%; PI5P4K alpha inh: -61.5*; Tb PGK inh: -3.4%; PI4K2A inh: 0.5; ADP-Glo counter: 3.5%

How did COc1cccc(Nc2nc3ccccc3nc2NS(=O)(=O)c2cccs2)c1 do in these assays?
Tb PFK block: -2.1%; PI5P4K alpha inh: -1.6; Tb PGK inh: -1.5%; PI4K2A inh: 1.1

What do the screens show for `Cc1cc(=O)n2[nH]c(-c3ccsc3-n3c(C)ccc3C)cc2n1`?
Pin1 inh: inconclusive; Tb PFK block: 1.1%; PI5P4K alpha inh: -86.4*; Tb PGK inh: -17.6%; PI4K2A inh: inconclusive

Screens: PubChem BioAssay, National Center for Advancing Translational Sciences (NCATS)
